# Measured values: PubChem BioAssay (Tox21)
# Results filed as inconclusive are left out. A call without a number means that no potency is given here. A number with no mark means an inactive call. Active and inactive are the calls of the source. Unless noted, calls follow the shape of the dose curve; as a rule, active = well fitted cell-killing curve with a large enough effect in the repeat runs; inconclusive = weak or mixed curves, or effect the other way; inactive = no such curve, though single readings can be large or run the other way.
# Target: Retinoic acid receptor RXR-alpha (Homo sapiens) (UniProt P19793)
# Assay: qHTS assay to identify small molecule agonists of the RXR signaling pathway (AID 1159527; calls by dose curve; also: nearly all actives have a fitted effect of over 35% in size)
# Settings: HEK293T RXRa-UAS-bla, beta-lactamase ratio, 16 h; series mostly up to 76.8 µM
# Summary of the method: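 Read-out: beta-lactamase FRET ratio (405 nm excitation, 460 and 530 nm emission) after 2 hr substrate loading at room temperature. Cells were RXR-alpha-UAS-bla HEK 293T treated with compounds for 16 hr in 2% charcoal-stripped FBS medium.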
# Chain of Retinoic acid receptor RXR-alpha (Homo sapiens) (P19793 whole entry, looked up): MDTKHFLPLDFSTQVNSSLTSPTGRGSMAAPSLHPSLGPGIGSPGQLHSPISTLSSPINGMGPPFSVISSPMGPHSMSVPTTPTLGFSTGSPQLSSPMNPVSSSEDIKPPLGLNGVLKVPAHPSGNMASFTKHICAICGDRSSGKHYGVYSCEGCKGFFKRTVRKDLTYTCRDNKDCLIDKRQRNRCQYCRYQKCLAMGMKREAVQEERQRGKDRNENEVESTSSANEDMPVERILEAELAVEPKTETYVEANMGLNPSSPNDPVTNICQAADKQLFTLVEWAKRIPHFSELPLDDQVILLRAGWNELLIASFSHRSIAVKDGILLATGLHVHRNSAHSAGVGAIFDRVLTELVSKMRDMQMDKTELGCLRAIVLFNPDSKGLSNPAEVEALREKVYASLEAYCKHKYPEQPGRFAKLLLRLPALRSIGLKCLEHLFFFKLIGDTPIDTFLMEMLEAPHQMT
Compound,Potency,activation
CC(C)NCC(O)COc1ccc(COCCOC(C)C)cc1 (configuration not stated),inactive,
COCCOCCOCCOCCOCCO,inactive,
N#Cc1ccc(C(=O)O)cc1,inactive,
Cc1ccccc1C(=O)Nc1ccc(C(=O)N2CCCC(N(C)C)c3ccccc32)cc1 (configuration not stated),inactive,
COCCOC(=O)C1=C(C)NC(C)=C(C(=O)OC(C)C)C1c1cccc([N+](=O)[O-])c1 (configuration not stated),inactive,
CN1CCN(CC(=O)N2c3ccccc3C(=O)Nc3cccnc32)CC1,,4.73% [at 6.98 µM]
CCCCCCCCOS(=O)(=O)O,inactive,
CC(=O)NCc1c(I)c(NC(C)=O)c(I)c(C(=O)O)c1I,inactive,
CC(C)C[C@H](NC(=O)CNC(=O)[C@H](Cc1ccc(O)cc1)NC(=O)[C@H](CO)NC(=O)[C@H](Cc1c[nH]c2ccccc12)NC(=O)[C@H](Cc1cnc[nH]1)NC(=O)[C@@H]1CCC(=O)N1)C(=O)N[C@@H](CCCN=C(N)N)C(=O)N1CCC[C@H]1C(=O)NCC(N)=O (stereo in doubt),inactive,
COc1cc(C(=S)N2CCOCC2)cc(OC)c1OC,inactive,
COc1ccc(C2CNC(=O)C2)cc1OC1CCCC1 (configuration not stated),inactive,
CC(C)(C)NC(N)=O,inactive,
Cc1ccc(C=O)cc1C,inactive,
CN1C(C)(C)CCCC1(C)C,inactive,

# System: not listed separately
# Assay: qHTS assay to identify small molecule agonists of the RXR signaling pathway - cell viability counter screen (AID 1159529); also: nearly all actives have a fitted effect of over 50% in size
# Settings: RXR-alpha-bla HEK293T viability, CellTiter-Glo, 16 h; series mostly up to 76.8 µM
# Summary of the method: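 HEK 293T RXRa-bla cells, 2% CS-FBS; 5 h settle; cpd 16 h 37 C, 5% CO2; CellTiter-Glo 30 min RT, luminescence. Tetraoctyl ammonium bromide as positive control.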
Compound,outcome,"activity change, negative = cytotoxicity"
CN(CCOc1ccc(NS(C)(=O)=O)cc1)CCc1ccc(NS(C)(=O)=O)cc1,inactive,
CCCCCCOC(=O)CC,inactive,
O=S(=O)(O)CCN1CCN(CCO)CC1,inactive,
Cc1cc(C(C)(C)C)c(O)c(C)c1CC1=NCCN1,inactive,
CC(C)(C)c1n[nH]c(=S)n(N)c1=O,inactive,
CCC(C)NC(N)=O (configuration not stated),inactive,
Oc1cn2c(n1)Nc1ccc(Cl)c(Cl)c1C2,,-0.221% [at 15.8 µM]
Cc1nc2n(c(=O)c1CCN1CCC(c3noc4cc(F)ccc34)CC1)CCC[C@H]2O,,-5.89% [at 15.8 µM]
NS(=O)(=O)c1ccc(NC(=O)CCC(=O)O)cc1,inactive,
C=C(C)C(=O)OCC(C)(C)COC(=O)C(=C)C,inactive,
CCCCCCCCSCC,inactive,
C=C(C)C1CCC(C)(O)CC1 (configuration not stated),inactive,
On1nnc2ccccc21,inactive,
NC(CO)C(=O)NNCc1ccc(O)c(O)c1O (configuration not stated),inactive,
O=C(CCNNC(=O)c1ccncc1)NCc1ccccc1,inactive,
CC(C)NCC(O)COc1cccc2[nH]ccc12 (configuration not stated),inactive,
N[C@@H](COP(=O)(O)O)C(=O)O,,11.4% [at 15.8 µM]
O=C1CC(c2ccc(Cl)cc2)CC(=O)N1,inactive,
CCOc1cc(NC(C)=O)ccc1C(=O)OC,inactive,

Compound,outcome,"activity change, negative = cytotoxicity"
CCOC(=O)c1ncn2c1CN(C)C(=O)c1cc(F)ccc1-2,inactive,
CC(C)N(c1ccccc1)C(C)C,inactive,
CC(C)(C)c1nnc(NS(=O)(=O)c2ccc(N)cc2)s1,inactive,
C=CCCCCCCCCCCCC,inactive,
CCCN1C[C@H](CSC)C[C@@H]2c3cccc4[nH]cc(c34)C[C@H]21,inactive,
CC(C)NCC(O)COc1ccc(COCCOC(C)C)cc1 (configuration not stated),inactive,
COCCOCCOCCOCCOCCO,inactive,
N#Cc1ccc(C(=O)O)cc1,inactive,
Cc1ccccc1C(=O)Nc1ccc(C(=O)N2CCCC(N(C)C)c3ccccc32)cc1 (configuration not stated),inactive,
COCCOC(=O)C1=C(C)NC(C)=C(C(=O)OC(C)C)C1c1cccc([N+](=O)[O-])c1 (configuration not stated),inactive,
CN1CCN(CC(=O)N2c3ccccc3C(=O)Nc3cccnc32)CC1,,0.873% [at 6.97 µM]
CCCCCCCCOS(=O)(=O)O,inactive,
CC(=O)NCc1c(I)c(NC(C)=O)c(I)c(C(=O)O)c1I,inactive,
CC(C)C[C@H](NC(=O)CNC(=O)[C@H](Cc1ccc(O)cc1)NC(=O)[C@H](CO)NC(=O)[C@H](Cc1c[nH]c2ccccc12)NC(=O)[C@H](Cc1cnc[nH]1)NC(=O)[C@@H]1CCC(=O)N1)C(=O)N[C@@H](CCCN=C(N)N)C(=O)N1CCC[C@H]1C(=O)NCC(N)=O (stereo in doubt),inactive,
COc1cc(C(=S)N2CCOCC2)cc(OC)c1OC,inactive,
COc1ccc(C2CNC(=O)C2)cc1OC1CCCC1 (configuration not stated),inactive,
CC(C)(C)NC(N)=O,inactive,
Cc1ccc(C=O)cc1C,inactive,
CN1C(C)(C)CCCC1(C)C,inactive,
